# Screening data deposited in PubChem BioAssay by National Center for Advancing Translational Sciences (NCATS).
# Hits are enriched below; roughly 10% of the tested compounds scored in any of these assays.
# KB-V1 cytotox: qHTS assay for MDR1-selective chemotherapeutics: Primary screen using the drug-selected MDR subline cells KB-V1 | KB-V1 MDR cells viability, CellTiter-Glo, 72 h | Potency, µM (top dose mostly 46.1 µM), actives largely listed as cytotoxic | 400,000 compounds, 3.4% hits | AID 1347076, 2019; also: nearly all actives have a fitted effect of over 60% in size
#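 In this primary screen, KB-V1 cells overexpressing P-gp are incubated with library compounds (lowest to highest concentration) for 72 h at 37 degrees C before a luminescent ATP viability read.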
# SW480 rereplic: A quantitative high throughput screen for small molecules that induce DNA re-replication in SW480 colon adenocarcinoma cells; AID 624297, 2012; Potency, µM (top dose mostly 46.1 µM), hits mostly activators; 340,000 compounds, 1.8% hits; SW480 DNA re-replication, Hoechst DNA content imaging, 48 h; also: nearly all actives have a fitted effect of over 55% in size
#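 DNA re-replication was detected as more nuclei of elevated Hoechst intensity after 48 hr exposure to compound (23 nL pinned per well of 250 cells).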
# RORg inh: qHTS for inhibitors of ROR gamma transcriptional activity; AID 2551, 2010; 310,000 compounds, 5.4% hits; Drosophila S2 Gal4-RORgamma UAS-luciferase reporter, 20 h; Potency, µM (doses to about 53.6 µM), most hits filed as inhibitors; also: nearly all actives have a fitted effect of over 60% in size
# Target sequence (P51450 whole entry, looked up, the tested form may be a part): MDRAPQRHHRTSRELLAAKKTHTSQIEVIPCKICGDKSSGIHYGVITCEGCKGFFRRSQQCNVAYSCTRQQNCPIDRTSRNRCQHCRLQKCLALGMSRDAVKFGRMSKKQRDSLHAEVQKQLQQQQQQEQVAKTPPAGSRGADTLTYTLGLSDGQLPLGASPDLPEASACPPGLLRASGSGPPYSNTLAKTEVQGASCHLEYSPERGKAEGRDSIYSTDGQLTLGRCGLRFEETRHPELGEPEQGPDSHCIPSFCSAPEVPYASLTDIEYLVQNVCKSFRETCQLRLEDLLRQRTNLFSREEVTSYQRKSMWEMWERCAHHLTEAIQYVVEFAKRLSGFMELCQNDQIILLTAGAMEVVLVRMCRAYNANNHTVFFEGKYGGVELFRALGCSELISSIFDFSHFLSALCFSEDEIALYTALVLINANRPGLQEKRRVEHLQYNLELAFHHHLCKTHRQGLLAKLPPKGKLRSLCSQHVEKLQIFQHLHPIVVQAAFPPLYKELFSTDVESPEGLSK
#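 Compounds are pin-transferred onto Drosophila Schneider cells expressing a copper-inducible Gal4–ROR gamma transactivation domain fusion. After 1 hr, copper sulfate is added to 700 uM final; luciferase is read 20 hr later.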
# MCF10A rereplic: A quantitative high throughput screen for small molecules that induce DNA re-replication in MCF 10a normal breast cells; MCF 10A DNA re-replication, Hoechst nuclear intensity, 48 h; Potency, µM (top dose mostly 46.1 µM), hits mostly activators; 350,000 compounds, 2.9% hits; AID 624296, 2012; also: nearly all actives have a fitted effect of over 50% in size
# KB-3-1 cytotox: qHTS assay for MDR1-selective chemotherapeutics: Primary screen using the parental adenocarcinoma cell KB-3-1 | 400,000 compounds, 1.4% hits | KB-3-1 viability, CellTiter-Glo ATP luminescence, 72 h | AID 1347075, 2019 | Potency, µM (doses to about 46.1 µM), hits mostly cytotoxic; also: nearly all actives have a fitted effect of over 60% in size
#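 Cytotoxicity measured as CellTiter-Glo luminescence after 72 h at 37 C. Compound titrations were pinned onto drug-naive KB-3-1 parental adenocarcinoma cells grown in DMEM with 10% FBS, and normalized data fitted to concentration-response curves.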
# Gal4-VP16 FLuc: VP16 counterscreen qHTS for inhibitors of ROR gamma transcriptional activity; Drosophila S2 Gal4-VP16 UAS-luciferase, luminescence, 20 h; Potency, µM (doses to about 53.6 µM), most hits filed as inhibitors; 310,000 compounds, 3.5% hits; AID 2546, 2010;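 also: Gal4-VP16 expression switched on by copper sulfate through the metallothionein promoter; nearly all actives have a fitted effect of over 50% in size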
# Numbers stand for hits; . = inactive; ? = inconclusive; / = no result given; [ ] = another dose, or the depositor's remark. Calls follow the shape of the dose curve; as a rule, active = well fitted curve in the direction sought with a large enough effect; inconclusive = small, poorly fitted or top-dose-only effect, or another doubt; inactive = no such curve, though single readings can be large; an effect the other way counts as inactive or inconclusive.
SMILES,KB-V1 cytotox,SW480 rereplic,RORg inh,MCF10A rereplic,KB-3-1 cytotox,Gal4-VP16 FLuc
COc1ccc(NC(=O)CN(C)C(=O)c2cc(-c3cccs3)nn2-c2ccccc2)cc1,?,.,/,?,.,/
Cc1cccc2cc(/C=N/NC(=O)c3ccncc3)c(Cl)nc12,.,.,.,.,.,.
COc1ccc(N/C(N)=N/c2nc(C)c(Cc3ccccc3)c(=O)[nH]2)cc1,.,.,.,.,.,.
CCOc1ccccc1NS(=O)(=O)c1ccc(OC)c(OC)c1,25.9µM,.,.,.,.,.
Cc1ccc(C)c(NC(=O)c2cc(S(=O)(=O)N3CCCCCC3)ccc2F)c1,.,/,/,/,.,/
CCN(CC)CCOC(=O)c1cccnc1,/,.,.,.,/,.
O=C(COc1ccccc1)NC(=S)N1CCc2ccccc21,.,?,1.3µM,.,.,2.5µM
COc1cccc(-c2ccc3c(N)c(C(=O)c4ccc(F)cc4)sc3n2)c1,.,/,/,/,.,/
CC(C#N)(NC(=O)CN1CCN(S(=O)(=O)c2cccc(F)c2)CC1)C1CC1 (centres undefined),.,/,/,/,.,/
Cc1noc(C)c1C(=O)N1CCC2(CCN(Cc3nccs3)CC2)CC1,/,/,.,/,/,.
Cc1ccc(/C(N)=N/OC(=O)c2ccc(C)cc2Cl)cc1,.,/,4.47µM,.,.,10µM
CCC(=O)N1CCc2cc(Br)cc(S(=O)(=O)NCCc3ccccc3Cl)c21,.,/,/,/,.,/
CCOC(=O)c1c(C)nc2sc3c(=O)n(-c4ccc(C(C)=O)cc4)nnc3c2c1-c1ccc(OC)cc1,?,.,.,.,.,.
Cc1nc2cncnc2n(-c2ccccc2)c1=O,/,/,.,/,/,.
CN(/N=C/c1ccc(O)cc1O)c1nc(-c2ccccc2)cc(-c2ccccc2)n1,.,?,.,18µM,?,?
CCOCN(C(=O)Cn1cnc2cc(C)c(C)cc21)c1c(C)cccc1CC,5.17µM,/,/,/,?,/
Cc1ccc(OCC(=O)NNC(=S)NC(=O)C(C)(C)C)c(Br)c1,.,?,11µM,.,?,.
O=[N+]([O-])c1ccc(N/N=C/c2ccc(OCc3cccc4ccccc34)cc2)nc1,.,21µM,.,?,?,.
Cc1cccc(NC(=S)NCc2cccn2C)c1,.,.,?,.,21µM,.
COCc1cc(S(=O)c2ccc(Cl)cc2)nc(C)n1 (centres undefined),.,?,4.47µM,14.6µM,.,?
CC(C)(C)OC(=O)N1O[C@H]2C[C@@H]1[C@@H]1[C@@H]2N=NN1C12CC3CC(CC(C3)C1)C2,.,20.6µM,/,.,.,/
CCOc1cc2c(cc1O)C(=NOC)CC1C2CCC2(C)C(O)CCC12 (centres undefined),0.52µM,5.8µM,/,2.1µM,0.65µM,/
Cc1cccc(CNC(=O)CCCN2C(=O)c3cccnc3Oc3ccccc32)c1,.,/,/,/,.,/
Cc1c(C(=O)NCc2cccc(Cl)c2)sc(=O)n1Cc1ccc(F)cc1,?,/,/,/,.,/
COc1cc(C2NC(=O)N(C)C3=C2C(=O)N(c2ccccc2)C3)ccc1O (centres undefined),.,/,/,/,.,/
SMILES,KB-V1 cytotox,SW480 rereplic,RORg inh,MCF10A rereplic,KB-3-1 cytotox,Gal4-VP16 FLuc
Cc1cccc(N/C(N)=N/c2nc(C)c(Cc3ccccc3)c(=O)[nH]2)c1,.,.,.,.,20.6µM,.
Oc1cc(NCc2ccc(F)cc2)cc2cccnc12,.,?,/,?,6.5µM,/
COC(=O)[C@H](COC(C)(C)C)NC(=O)O[C@@H]1C(=O)c2ccc(OC)cc2O[C@H]1c1ccc2c(c1)OCO2,/,/,.,/,/,.
COc1ccc(Cn2nnnc2CN2CCc3ccccc3C2)cc1,.,.,.,.,.,.
Cc1ccc(NC(=S)NCCc2c[nH]c3ccccc23)c(C)c1,.,.,7.9µM,.,.,18µM
O=C1c2cccc3cccc(c23)C(=O)N1CCN1CCN(C(=S)Nc2ccc(Cl)cc2)CC1,.,.,2.8µM,.,.,.
CCOC(=O)CCN1C(=O)[C@H]2[C@H]3[C@H](O)[C@H](O)C/C(=N/OCc4ccccc4)[C@H]3CC[C@@H]2C1=O,/,/,.[10 µM],/,/,.[10 µM]
COc1cc(N=c2ssnc2Cl)cc(OC)c1OC,.,.,?,?,.,15.8µM
